Data as given in PubChem BioAssay AID1671190 (National Center for Advancing Translational Sciences (NCATS), 2021).
The campaign covered roughly 580,000 compounds. About 6,100 (1.1%) were called active. Not shown: some 15% with an inconclusive outcome. What follows is part of a selection rich in actives, with near analogues and random picks from the rest. Unmarked numbers belong to inactive results. The call rests on the fitted dose curve; in most records, active means well fitted inhibition curve with a large enough effect; inconclusive means small, poorly fitted or top-dose-only effect, or another doubt; inactive means no such curve, though single readings can be large or run the other way.

The molecules below were run against Polyunsaturated fatty acid lipoxygenase ALOX12 (Homo sapiens) (UniProt P18054) (assay: Primary qHTS assay for inhibitors of human arachidonate 12S-lipoxygenase (ALOX12): Round 2). Settings: purified 12hLO, xylenol orange hydroperoxide absorbance; series mostly up to 108 µM; activity change, negative = inhibition: at the top concentration.
From the text: Assay Provider: Theodore R. Holman Ph.D. University of California, Santa Cruz, California Human lipoxygenase 12hLO is a member of the closely related lipoxygenase family of enzymes which catalyze the site-specific oxidation of arachidonic acid to various hormone precursor molecules and as such is a candidate for drug development in a variety of disease areas, such as cancer and inflammation. Inhibition of 12hLO activity was screened by utilizing arachidonic acid as a substrate. The extent of hydroperoxide product formation was measured by a secondary chromogenic reaction in which xylenol orange (XO, Sigma-Aldrich, cat. number 39,818-7) reacts with the ferric ions produced from the reaction between the hydroperoxide and ferrous ions. The Fe (III)-XO complex is characterized with red-shifted absorbance at 560 nm. A purified preparation of human 12hLO was supplied by Dr. Holman laboratory, University of California, Santa Cruz.
PROTOCOL TABLE SEQUENCE No. (e.g., 1, 2, 3, etc.); […] (e.g., Cells, Incubation, Reagent, etc.); VALUE; DESCRIPTION 1; Enzyme; 3 uL; 150 nM 12hLO enzyme solution dispensed in 1536-well Greiner black, clear bottom plates. 2; Compound; 23 nL; compounds and controls were added. 3; Incubate; 15 min; room temperature. 4; Substrate; 1 uL; 40 uM arachidonic acid (final concentration). 5; Incubate; 30 min; room temperature. 6; Reagent; 4 uL; Fe-XO solution was added to each well. 7; Incubation; 30 min; room temperature 8; Detector; absorbance; Read 1 at 405 nm absorbance using ViewLux (Perkin-Elmer) CCD imager. 9; Detector; absorbance; Read 2 at 573 nm absorbance using ViewLux (Perkin-Elmer) CCD imager. NOTES (numbers refer to sequence above) 1; 150 nM 12hLO (final concentration) in buffer solution (25 mM Hepes, 0.01% Triton X-100, pH 7.0) was dispensed in columns 1, 2, 5-48. Column 1 is neutral (100% activity). Buffer only was dispensed in columns 3 and 4 as no enzyme negative controls. The plates were covered with metal lids with gas-exchange holes. 2; Compounds were pin transferred via a Kalypsys Pin Tool (Wako USA) in column 5-48. Control compound was transferred in column 2, titration of nordihydroguaiaretic acid (NDGA, Sigma-Aldrich, N5023) with top concentration of 20 mM in DMSO then 1:3 dilution in duplicate. Dilution factor of 23 nL into 4 uL final assay volume. 3; Covered assay plates were incubated for 15 min at room temperature. 4; Substrate was added to start the reaction; 40 uM arachidonic acid (Sigma-Aldrich, St. Louis, MO) was dispensed throughout the plate. 6; Chromogenic detection reagent solution (divalent iron/xylenol orange, Fe-XO) was added to each well: 200 uM xylenol orange, 300 uM ferrous ammonium sulfate prepared freshly in 50 mM sulfuric acid. 8, 9; Two absorbance readouts were obtained at 405 nm and at 573 nm using a ViewLux high-throughput CCD plate imager (Perkin-Elmer). The 573 to 405 (Read 2 / Read 1) absorbance ratio was used to compute reaction progress.
On the % scale 0 is the no-effect control and ±100 the full control effect; potency means the concentration at half of the fitted maximal effect.

Chain of Polyunsaturated fatty acid lipoxygenase ALOX12 (Homo sapiens) (P18054 whole entry, looked up): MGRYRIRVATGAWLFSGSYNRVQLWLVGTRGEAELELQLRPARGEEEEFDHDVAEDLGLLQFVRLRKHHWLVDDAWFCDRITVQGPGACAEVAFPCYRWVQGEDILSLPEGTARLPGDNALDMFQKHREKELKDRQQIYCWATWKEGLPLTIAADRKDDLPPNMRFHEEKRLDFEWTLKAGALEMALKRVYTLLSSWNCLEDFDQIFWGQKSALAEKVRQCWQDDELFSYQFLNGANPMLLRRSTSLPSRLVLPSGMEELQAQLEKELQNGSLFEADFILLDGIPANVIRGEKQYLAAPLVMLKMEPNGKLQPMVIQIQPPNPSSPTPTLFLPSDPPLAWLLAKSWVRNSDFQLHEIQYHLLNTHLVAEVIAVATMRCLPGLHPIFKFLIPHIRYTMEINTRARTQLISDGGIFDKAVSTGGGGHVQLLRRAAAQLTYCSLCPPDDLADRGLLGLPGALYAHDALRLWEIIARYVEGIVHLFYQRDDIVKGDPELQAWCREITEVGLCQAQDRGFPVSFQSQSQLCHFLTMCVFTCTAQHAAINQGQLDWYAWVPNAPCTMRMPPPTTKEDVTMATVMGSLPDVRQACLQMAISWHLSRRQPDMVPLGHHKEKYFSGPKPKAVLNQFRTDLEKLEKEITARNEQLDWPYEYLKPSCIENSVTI

Compound	Potency	activity change, negative = inhibition
CCc1ccc(NC2Nc3cc(C)nn3S2)cc1 (stereo unspecified)	25.1 µM (active)	
CC1(C)C2CC[C@]3(C)C(CC=C4[C@@H]5C[C@@](C)(CO)CC[C@]5(C(=O)O)CC[C@]43C)[C@@]2(C)CC[C@@H]1O (stereo partly specified)		15.7%
C=CCNC(=O)O[C@@H]1CC[C@]2(C)C(CC[C@@H](O)[C@H]2CC(=O)N2CCC[C@H]2CO)[C@]1(C)CO (stereo partly specified)		4.47%
COC(=O)CC(NC(=O)c1nn(C)c(=O)c2ccccc12)c1ccc(F)cc1 (stereo unspecified)		-8.65%
Cc1ccc(CSc2nsc(C)c2C#N)cc1		0%
CN(C)[C@H]1CCCCN(C(=O)CC2CCN(Cc3ccccc3)CC2)C1		1.99%
Cn1nc(C2CCN(C(=O)c3cccc(Cl)c3)CC2)[nH]c1=O		47.3% [at 176 µM]
CC(C)c1ccc(C2CC(=O)N3CN(C4CCCCC4)CSC3=C2C#N)cc1 (stereo unspecified)	17.8 µM (active)	
Cc1[nH]c2ccccc2c1C(=O)C(=O)NC(C)CCc1ccccc1 (stereo unspecified)		-38.1%
COc1cc(/C=C/c2nc3ccccc3s2)ccc1OC(F)F		3.41%
C(=N\N=C(c1ccccc1)c1ccccc1)/c1cn[nH]c1-c1ccccc1		6.19%
COc1ccc(C)cc1S(=O)(=O)N1CCN(S(=O)(=O)c2cc(C(=O)O)ccc2C)CC1	15.8 µM (active)	
O=C(c1cc(-c2cccs2)on1)N1CCCC1c1ccccc1F (stereo unspecified)		-2.89%
CCOC(=O)c1cn[nH]c1S(=O)(=O)N1CCCC(C)C1 (stereo unspecified)	11.2 µM (active)	
O=C(Nc1cccnc1)[C@@H]1C[C@@H](c2ccc(F)cc2)N([S+](=O)([O-])c2ccccc2)C1		10.5% [at 176 µM]
COc1ccc(C)cc1CN(C)C(=O)CCn1ccc2ccccc21		-19.6%
COCCN1C(=O)[C@@H]2C[C@@H](CN2C(=O)Nc2ccccc2)Oc2ccccc21		-7.35% [at 176 µM]
Cn1c(=O)c2c(nc(NCc3ccccc3)n2Cc2cccc(F)c2)n(C)c1=O		9.35%
COCc1ccc(CNC(=O)c2ccc(C#N)cc2)cc1		-5.14%
Cn1nnnc1SCCNCc1ccc(Cl)c(Cl)c1		-8.03%
Cc1ccsc1C1C(C#N)=C(N)OC2=C1C(=O)CC(C)(C)C2 (stereo unspecified)		0%
NC(=O)c1cccc(NC(=O)c2cccc3cccnc23)c1		-20.1%
C=CCOc1cccc(C2C(C(=O)c3ccc(C)o3)=C(O)C(=O)N2c2nnc(C)s2)c1 (stereo unspecified)	39.8 µM (active)	
COc1ccc(C2C(=O)N(C3CCCCCC3)CC(=O)N2CCc2ccc(Cl)cc2)cc1OC (stereo unspecified)		-25.5%
COc1cc(C(=S)NCc2ccccc2)cc(Br)c1O	39.8 µM (active)	
Cc1[nH]c2ccccc2c1CC(=O)NCc1ccc(CN2CCCC2)cc1		0.463%

Compound	Potency	activity change, negative = inhibition
O=C(c1ccco1)N1CCN(Cc2cccc(C(F)(F)F)c2)CC1		19.9%
CCc1sc(C(=O)NC(C)C)cc1C		-26.1%
CN(C(=O)CN1CCN(c2cc(-c3ccc(OCc4ccccc4)cc3)ncn2)CC1)c1ccccc1	10 µM (active)	
COc1ccc(N2C(=O)CC(Nc3ccc(F)cc3)C2=O)c([N+](=O)[O-])c1 (stereo unspecified)	inactive	
COc1ccc(C(=O)/C(C#N)=C\c2ccccc2OC(F)F)cc1		-60.9%
O=C(O)CCC(=O)C(CC(=O)O)CC(=O)O		-22.1%
O=C([C@@H]1C[C@H](F)CN1C(=O)Nc1cc(F)cc(F)c1)N1CCCCC1		5.28%
CCOc1ccc(C(=O)Nc2ncc(C)s2)cc1OC		-2.76%
COC(=O)CN1C(=O)C(O)=C(C(C)=O)C1c1ccc([N+](=O)[O-])cc1 (stereo unspecified)		-12.7%
Cc1nc(C)c(C(=O)N2CCC(N3C(=O)C4(CCCC4)C3c3ccccc3)CC2)s1 (stereo unspecified)		58%
CNC(=O)c1nn(CC(=O)NC(C)c2ccccc2)c(=O)c2ccccc12 (stereo unspecified)		3.81%
O=C1OC(C2CC2)c2cc3c(cc21)OCCO3 (stereo unspecified)		0.0886%
CC(C)NC(=S)NN=C1CCCCCCCCCCC1	35.5 µM (active)	
O=C(Nc1ccc2nc(SCCOc3ccccc3)sc2c1)c1ccco1		-28.3%
O=C(COc1ccc2c(c1)CCC2)N(Cc1nc2ccccc2c(=O)[nH]1)CC1CCCO1 (stereo unspecified)		11.7%
CCS(=O)(=O)N(C)CCCNC(=O)c1cn(C)c2ccccc12		13.5%
Cc1nc2nc(NCc3cc(F)cc(F)c3)[nH]n2c(=O)c1C		3.05%
CSc1ccccc1C(=O)NC(C)c1ccccc1 (stereo unspecified)		-1.43%
C/C(=N\NC(=O)c1cc2c(s1)CCC(C)C2)c1cccnc1 (stereo unspecified)	5.01 µM (active)	
CC(=O)SC(CC(=O)c1ccccc1)c1ccccc1 (stereo unspecified)		6.08%
Cc1cccc(-c2nc3cnccn3c2NCCC(=O)N2CCCCCC2)c1		-13.1%
CCOc1ccc(OCC)c(NS(=O)(=O)c2ccc3[nH]c(=O)ccc3c2)c1		-14.5%
COc1ccc(C(=O)CSc2nnc(NC(=O)C3CC(=O)N(c4cccc(OC)c4)C3)s2)cc1 (stereo unspecified)		8.34%
COCCCNC(=O)c1ccc(-c2c(C)noc2C)c2ccoc12		8.36%
C[C@]12CCC3=C4CCC(=O)C=C4CC[C@@H]3[C@H]1CC[C@@]2(O)CC#N	19.3 µM (active)	
